TDP1 cell CPT = DT40-hTDP1 cell growth loss with CPT | chicken DT40 Tdp1-/-;hTDP1 cells + 20 nM CPT, ATP luminescence, 48 h | Potency, µM (highest dose often 46.2 µM), inactives show top-dose activity change, negative = growth inhibition, usual class: inhibitors | 420,000 tested, 12% active | AID 686979; further: nearly all actives have a fitted effect of over 55% in size
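Cell growth measured by CellTiter-Glo luminescence after a minimum 48 h, 37 C compound exposure with 20 nM CPT in Tdp1-knockout DT40 cells stably expressing hTDP1, seeded 400/well; qHTS titration format.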
TDP1 cell noCPT = qHTS for Inhibitors of human tyrosyl-DNA phosphodiesterase 1 (TDP1): qHTS in cells in absence of CPT. DT40 Tdp1-/- hTDP1 cells, no CPT, ATP luminescence, 48 h. Potency, µM (top dose mostly 46.2 µM), for the others: at the top dose activity change, negative = growth inhibition, most hits filed as inhibitors. 420,000 tested, 15% active; further: nearly all actives have a fitted effect of over 55% in size
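No-CPT arm: Tdp1-/-;hTDP1 DT40 cells (400/well) plus compounds, incubated ≥48 hr at 37 °C. Readout CellTiter-Glo luminescence.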
12-LOX inh = inhibitors of human 12S-lipoxygenase ALOX12; P18054; purified 12hLO, xylenol orange hydroperoxide absorbance; Potency, µM (series often up to 108 µM), for the others: top-dose activity change, negative = inhibition, hits mostly inhibitors; 580,000 tested, 1.1% active; AID 1671190
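Purified human 12hLO at 150 nM in 25 mM Hepes, 0.01% Triton X-100, pH 7.0, preincubated 15 min at room temperature with compound. Reaction started with 40 uM arachidonic acid, 30 min at room temperature. Hydroperoxide measured by Fe-xylenol orange, 573/405 nm absorbance ratio.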
Gal4-VP16 FLuc = counter-screen for ROR gamma inhibitors: Gal4-VP16 reporter. Potency, µM (series often up to 53.6 µM), without a hit: at the highest dose activity, negative = inhibition, hits mostly inhibitors. 310,000 tested, 3.5% active. AID 2546. Drosophila S2 Gal4-VP16 UAS-luciferase, luminescence, 20 h;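 further: Gal4-VP16 expression switched on by copper sulfate through the metallothionein promoter; nearly all actives have a fitted effect of over 50% in size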
ELG1 repair inh = inhibitors of ELG1-dependent DNA repair in HEK293T cells; HEK293T ELG1-luciferase reporter, luminescence, 16 h; DNA damage induced by 5-fluorouridine; Potency, µM (titrated, usually from 46.1 µM), without a hit: top-dose activity change, negative = inhibition, usual class: inhibitors; 330,000 tested, 2.3% active; AID 504467; further: nearly all actives have a fitted effect of over 55% in size
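Reporter activity after DNA damage by 5-fluorouridine is monitored. Compound-treated cells incubate 16 hr at 37 °C, then ONE-Glo is added for 30 min before luminescence reading.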
RORgamma inh = inhibitors of mouse ROR gamma transcriptional activity. 310,000 tested, 5.4% active. Drosophila S2 Gal4-RORgamma UAS-luciferase reporter, 20 h. Potency, µM (top dose mostly 53.6 µM), inactives show at the top dose activity change, negative = inhibition, actives largely listed as inhibitors. P51450; further: nearly all actives have a fitted effect of over 60% in size
Target sequence (P51450 whole entry, looked up, the tested form may be a part): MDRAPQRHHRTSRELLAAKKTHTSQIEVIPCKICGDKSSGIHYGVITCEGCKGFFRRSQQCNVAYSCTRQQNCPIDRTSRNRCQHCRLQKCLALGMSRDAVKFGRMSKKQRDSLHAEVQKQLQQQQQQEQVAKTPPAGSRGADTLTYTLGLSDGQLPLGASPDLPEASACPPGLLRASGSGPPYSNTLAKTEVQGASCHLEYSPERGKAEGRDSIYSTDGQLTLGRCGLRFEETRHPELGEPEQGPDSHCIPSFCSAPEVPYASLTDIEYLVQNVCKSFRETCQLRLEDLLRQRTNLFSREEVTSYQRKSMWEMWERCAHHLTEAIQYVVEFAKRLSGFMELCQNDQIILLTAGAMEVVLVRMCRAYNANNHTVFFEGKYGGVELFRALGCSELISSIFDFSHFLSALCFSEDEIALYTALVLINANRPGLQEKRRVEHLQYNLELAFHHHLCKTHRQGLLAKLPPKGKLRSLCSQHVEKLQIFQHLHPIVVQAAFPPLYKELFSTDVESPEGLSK
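Read-out: Photinus luciferase luminescence; inhibitors lower reporter signal. Insect Schneider cells with Gal4-ROR gamma fusion under metallothionein promoter, UAS reporter; 700 uM final copper sulfate induction, 20 hr, ambient temperature.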
The depositor's hits bear a star. An excerpt weighted towards active compounds, which were near 15% of everything screened. The call rests on the fitted dose curve; in most records, active means well fitted curve in the direction sought with a large enough effect; inconclusive means small, poorly fitted or top-dose-only effect, or another doubt; inactive means no such curve, though single readings can be large; an effect the other way counts as inactive or inconclusive. On the % scale 0 is the no-effect control and ±100 the full control effect; potency means the concentration at half of the fitted maximal effect.

For COc1cccc(CSc2nc3ccccc3cc2C=O)c1 the results were TDP1 cell CPT 1.2µM*, TDP1 cell noCPT 1µM*, 12-LOX inh 12%, Gal4-VP16 FLuc inconclusive, ELG1 repair inh inconclusive and RORgamma inh inconclusive.
For O=C(Nc1cccc(Cl)c1)C(Cc1ccccc1)n1cccc1 (configuration not stated) the results were TDP1 cell CPT 23µM*, TDP1 cell noCPT 18µM* and 12-LOX inh 0%.
Cc1cc(O)ccc1Nc1nc(-c2cccs2)cs1 was read as TDP1 cell CPT -5%, TDP1 cell noCPT -6%, 12-LOX inh inconclusive, Gal4-VP16 FLuc inconclusive, ELG1 repair inh inconclusive and RORgamma inh -29%.
Screening c1ccc2c(c1)NC1(CCCCC1)n1c-2nc2ccccc21 returned TDP1 cell CPT -10%, TDP1 cell noCPT -17%, 12-LOX inh -15%, Gal4-VP16 FLuc 4%, ELG1 repair inh inconclusive and RORgamma inh 2%.
O=S1(=O)CCO[C@H]2Cc3ccccc3[C@H]2N1Cc1ccc(F)cc1 was read as TDP1 cell CPT -6%, TDP1 cell noCPT inconclusive, 12-LOX inh -8%, Gal4-VP16 FLuc -4%, ELG1 repair inh 10% and RORgamma inh -15%.
For C/C(Cn1nnc([N+](=O)[O-])n1)=N\NC(=O)c1ccccc1O the results were TDP1 cell CPT 15µM*, TDP1 cell noCPT 18µM*, 12-LOX inh -2%, Gal4-VP16 FLuc inconclusive, ELG1 repair inh inconclusive and RORgamma inh 5.6µM*.
CCOC(=O)c1cnc(-n2nc(C)cc2C)nc1Nc1ccc(C)cc1 was read as TDP1 cell CPT 4.6µM*, TDP1 cell noCPT 5.2µM*, 12-LOX inh -1%, Gal4-VP16 FLuc 0.79µM*, ELG1 repair inh inconclusive and RORgamma inh 0.56µM*.
For Clc1ccccc1-c1nccc(-n2ccnc2)n1 the results were TDP1 cell CPT 4%, TDP1 cell noCPT -1%, 12-LOX inh inconclusive, Gal4-VP16 FLuc 6% and RORgamma inh -22%.
Screening O=C(COc1ccccc1)NCC(=O)N/N=C/c1cc(Br)ccc1OCc1ccccc1 returned TDP1 cell CPT 23µM*, TDP1 cell noCPT 16µM*, 12-LOX inh 0%, Gal4-VP16 FLuc -14%, ELG1 repair inh inconclusive and RORgamma inh inconclusive.
For CC(C)NC(=O)C(C#N)C(=O)c1cccc(NC(=O)NC2CC2)c1 (configuration not stated) the results were 12-LOX inh -47%.
O=C(CSc1cccc2cccnc12)Nc1ccc(S(=O)(=O)N2CCOCC2)cc1 was read as TDP1 cell CPT inconclusive, TDP1 cell noCPT inconclusive, 12-LOX inh -12%, Gal4-VP16 FLuc inconclusive, ELG1 repair inh 10% and RORgamma inh 5.6µM*.
`CC(C)C(=O)N[C@H]1CCC2C3CC=C4C[C@@H](O)CC[C@]4(C)C3CC[C@@]21C` (some centres not stated) gave TDP1 cell CPT -29%, TDP1 cell noCPT inconclusive, 12-LOX inh 11% and ELG1 repair inh -16%.
`Cc1ccc(NC(=O)CSc2nc3ccccc3nc2N2CCOCC2)cc1` gave TDP1 cell CPT inconclusive, TDP1 cell noCPT 16µM*, 12-LOX inh 25%, Gal4-VP16 FLuc -1%, ELG1 repair inh inconclusive and RORgamma inh 14%.
Screening Cc1cccc(C)c1Cn1c(C)c(C(=O)NCc2ccc([N+](=O)[O-])cc2)sc1=O returned TDP1 cell CPT inconclusive, TDP1 cell noCPT 23µM* and 12-LOX inh 11%.
CCO[C@H]1OC(C(=O)NCc2nc3ccccc3[nH]2)=C[C@@H](c2cn(C(C)=O)c3ccccc23)[C@@H]1CCCO was read as TDP1 cell CPT inconclusive, TDP1 cell noCPT 18µM* and 12-LOX inh 10%.

Screening data deposited in PubChem BioAssay by National Center for Advancing Translational Sciences (NCATS).
